4 molecules from the supplement of paper PMC12024424 can be followed below.

Assay [1] has as its system Staphylococcus aureus Sa2 (MRSA, cystic fibrosis isolate). Nature of the assay: growth reduction vs untreated control (OD550); higher = stronger antibacterial activity. The following applies: 0.1 mM; 24 h. As for the experimental part: (§1)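 Single-dose screen of the MedChem Express Drug Repurposing Library (0.1 mM, 1% DMSO) against planktonic MRSA S. aureus Sa2 (CF isolate) in TSB in 96-well plates, 37 °C aerobic, 24 h. Assays were run in triplicate and repeated twice.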

Assay [2] shares this test system. Nature of the assay: growth reduction vs untreated control (viable cell count); higher = stronger antibacterial activity; extreme values may be limits of the assay. Conditions: 0.1 mM; 24 h. As for the experimental part: as §1

As for `CC/C(=C(/CC)c1ccc(O)cc1)c1ccc(O)cc1` [Diethylstilbestrol], the growth reduction in assay [1] and in assay [2] was 100% in each case. Turning to `O=c1[nH]cc(F)c(=O)[nH]1` [5-Fluorouracil], the growth reduction in assay [1] stood at 97.1%; in assay [2], 100%. For `O=C(Nc1ccccc1)c1ccccc1O` [Salicylanilide] the same measures were 91.4% and 93%. In assay [1], `CC(C)(C)C#Cc1cc(N(C(=O)[C@H]2CC[C@H](C)CC2)[C@H]2CC[C@H](O)CC2)c(C(=O)O)s1` [Lomibuvir] came in with a growth reduction of 91.1%.
